# Assay results: the supplement of paper PMC8728848
# This is one part of a sample in which the strongest signals are shown more often than they occur.
# How the values were obtained:
# Assay in all cases: glycan array binding signal (z-score within array); higher = stronger binding
# Details in all cases: glycan notation: IUPAC condensed, linker removed
# [1] = test system: Fuc(a1-3)[Neu5Ac(a2-3)]Gal(b1-4)GlcNAc(b1-3)GalNAc
# Outline: (§1)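 From the Consortium for Functional Glycomics database, 3228 arrays were curated, keeping only those whose protein sequence was available. Binding is given as a within-array Z-score averaged across arrays sharing a protein sequence and across linkers. Negative Z-scores can be read as non-binding.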
# Gal(a1-3)Gal(b1-3)GlcNAc = test system: Gal(a1-3)Gal(b1-3)GlcNAc
# Outline: as §1
# Fuc(a1-4)GlcNAc = test system: Fuc(a1-4)GlcNAc
# Outline: as §1
# Fuc(b1-3)GlcNAc = test system: Fuc(b1-3)GlcNAc
# Outline: as §1
# [2] = test system: Gal(a1-3)Gal(b1-3)GlcNAc(b1-2)Man(a1-3)[Gal(a1-3)Gal(b1-3)GlcNAc(b1-2)Man(a1-6)]Man(b1-4)GlcNAc(b1-4)GlcNAc
# Outline: as §1
# [3] = test system: Gal(a1-3)Gal(b1-3)GlcNAc(b1-3)GalNAc
# Outline: as §1
# Gal(a1-3)Gal(b1-3)Glc = test system: Gal(a1-3)Gal(b1-3)Glc
# Outline: as §1
# [4] = test system: Gal(a1-3)Gal(b1-3)[Fuc(a1-4)]GlcNAc(b1-2)Man(a1-3)[Gal(a1-3)Gal(b1-3)[Fuc(a1-4)]GlcNAc(b1-2)Man(a1-6)]Man(b1-4)GlcNAc(b1-4)GlcNAc
# Outline: as §1
# [5] = test system: Gal(a1-3)Gal(b1-4)GlcNAc(b1-2)Man(a1-3)[Gal(a1-3)Gal(b1-4)GlcNAc(b1-2)Man(a1-6)]Man(b1-4)GlcNAc(b1-4)GlcNAc
# Outline: as §1
# Chain of C3b (Homo sapiens), P01024 (P01024 23-667): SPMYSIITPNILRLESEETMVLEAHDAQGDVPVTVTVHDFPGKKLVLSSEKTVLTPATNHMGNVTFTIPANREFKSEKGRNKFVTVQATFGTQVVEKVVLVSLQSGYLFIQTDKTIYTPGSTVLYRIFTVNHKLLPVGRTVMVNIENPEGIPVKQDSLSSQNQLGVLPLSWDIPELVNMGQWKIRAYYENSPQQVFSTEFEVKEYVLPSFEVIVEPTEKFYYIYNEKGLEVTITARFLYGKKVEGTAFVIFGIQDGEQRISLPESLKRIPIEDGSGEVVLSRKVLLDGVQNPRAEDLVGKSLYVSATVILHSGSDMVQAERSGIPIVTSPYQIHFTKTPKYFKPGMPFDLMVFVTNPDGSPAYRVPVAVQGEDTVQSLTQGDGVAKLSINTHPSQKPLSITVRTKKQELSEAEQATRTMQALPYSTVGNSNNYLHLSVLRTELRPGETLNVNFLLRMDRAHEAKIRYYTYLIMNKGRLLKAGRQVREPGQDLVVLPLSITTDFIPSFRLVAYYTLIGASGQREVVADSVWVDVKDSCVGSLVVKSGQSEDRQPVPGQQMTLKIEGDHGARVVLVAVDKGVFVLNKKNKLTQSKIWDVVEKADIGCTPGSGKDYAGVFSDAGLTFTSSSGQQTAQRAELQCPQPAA
# Chain of Aggrecan (Rattus norvegicus), NP_071526 (chain, as listed by the source): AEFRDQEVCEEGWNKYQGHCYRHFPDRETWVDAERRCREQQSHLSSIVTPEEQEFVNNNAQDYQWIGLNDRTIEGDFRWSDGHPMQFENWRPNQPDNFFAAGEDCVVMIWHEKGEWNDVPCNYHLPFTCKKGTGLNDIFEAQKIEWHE
# Chain of PILRb (Mus musculus), Q2YSF2 (Q2YSF2 entry or part of it): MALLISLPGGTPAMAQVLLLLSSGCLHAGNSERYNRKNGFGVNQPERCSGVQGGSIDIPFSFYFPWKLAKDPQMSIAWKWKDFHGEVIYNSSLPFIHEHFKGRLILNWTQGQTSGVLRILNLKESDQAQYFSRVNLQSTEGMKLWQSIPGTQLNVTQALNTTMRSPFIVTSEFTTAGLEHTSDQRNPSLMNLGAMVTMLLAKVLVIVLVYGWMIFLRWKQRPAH
# Chain of Avaren (Actinomycete K97) (chain, as listed by the source): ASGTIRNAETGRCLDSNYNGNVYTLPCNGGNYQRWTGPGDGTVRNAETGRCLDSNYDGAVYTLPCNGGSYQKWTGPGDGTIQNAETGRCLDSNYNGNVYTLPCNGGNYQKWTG
# Chain of Neurocan (Homo sapiens), O14594 (O14594 other isoform, or with tags, fused parts or gaps): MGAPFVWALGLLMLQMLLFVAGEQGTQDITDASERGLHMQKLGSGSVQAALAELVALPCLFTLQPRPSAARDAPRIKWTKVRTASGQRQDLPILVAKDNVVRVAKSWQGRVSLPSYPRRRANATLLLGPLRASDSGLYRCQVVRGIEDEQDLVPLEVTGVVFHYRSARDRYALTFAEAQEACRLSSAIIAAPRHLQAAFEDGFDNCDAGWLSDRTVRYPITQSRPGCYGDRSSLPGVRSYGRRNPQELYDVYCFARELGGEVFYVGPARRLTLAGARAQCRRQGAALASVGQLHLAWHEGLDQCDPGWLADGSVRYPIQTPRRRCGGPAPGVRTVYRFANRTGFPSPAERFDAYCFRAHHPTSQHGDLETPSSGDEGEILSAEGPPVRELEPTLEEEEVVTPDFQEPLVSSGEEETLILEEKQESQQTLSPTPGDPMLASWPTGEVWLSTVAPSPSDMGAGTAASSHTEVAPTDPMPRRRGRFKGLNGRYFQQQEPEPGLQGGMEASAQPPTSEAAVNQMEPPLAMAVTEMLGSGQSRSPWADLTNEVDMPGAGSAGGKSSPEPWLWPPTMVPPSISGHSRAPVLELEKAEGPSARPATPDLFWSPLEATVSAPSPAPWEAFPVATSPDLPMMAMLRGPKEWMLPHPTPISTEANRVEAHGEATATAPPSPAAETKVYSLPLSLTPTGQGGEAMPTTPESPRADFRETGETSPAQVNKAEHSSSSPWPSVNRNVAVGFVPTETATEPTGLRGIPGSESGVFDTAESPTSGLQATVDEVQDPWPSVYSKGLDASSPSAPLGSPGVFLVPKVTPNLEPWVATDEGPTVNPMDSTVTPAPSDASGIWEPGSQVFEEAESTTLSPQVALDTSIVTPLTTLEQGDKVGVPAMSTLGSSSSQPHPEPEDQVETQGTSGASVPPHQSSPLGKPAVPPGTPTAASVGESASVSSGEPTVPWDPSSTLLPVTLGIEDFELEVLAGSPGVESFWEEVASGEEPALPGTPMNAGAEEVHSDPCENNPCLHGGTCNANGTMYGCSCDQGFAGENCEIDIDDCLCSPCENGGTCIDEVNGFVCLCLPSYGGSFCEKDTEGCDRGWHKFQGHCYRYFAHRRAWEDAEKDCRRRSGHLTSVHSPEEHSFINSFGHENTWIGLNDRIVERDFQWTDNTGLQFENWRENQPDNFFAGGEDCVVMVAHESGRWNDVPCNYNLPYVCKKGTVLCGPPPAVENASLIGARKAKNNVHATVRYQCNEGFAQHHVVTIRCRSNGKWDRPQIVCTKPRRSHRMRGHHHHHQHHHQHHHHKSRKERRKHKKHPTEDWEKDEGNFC
# Chain of SRLC (Mus musculus), Q8VIF6 (Q8VIF6 other isoform, or with tags, fused parts or gaps): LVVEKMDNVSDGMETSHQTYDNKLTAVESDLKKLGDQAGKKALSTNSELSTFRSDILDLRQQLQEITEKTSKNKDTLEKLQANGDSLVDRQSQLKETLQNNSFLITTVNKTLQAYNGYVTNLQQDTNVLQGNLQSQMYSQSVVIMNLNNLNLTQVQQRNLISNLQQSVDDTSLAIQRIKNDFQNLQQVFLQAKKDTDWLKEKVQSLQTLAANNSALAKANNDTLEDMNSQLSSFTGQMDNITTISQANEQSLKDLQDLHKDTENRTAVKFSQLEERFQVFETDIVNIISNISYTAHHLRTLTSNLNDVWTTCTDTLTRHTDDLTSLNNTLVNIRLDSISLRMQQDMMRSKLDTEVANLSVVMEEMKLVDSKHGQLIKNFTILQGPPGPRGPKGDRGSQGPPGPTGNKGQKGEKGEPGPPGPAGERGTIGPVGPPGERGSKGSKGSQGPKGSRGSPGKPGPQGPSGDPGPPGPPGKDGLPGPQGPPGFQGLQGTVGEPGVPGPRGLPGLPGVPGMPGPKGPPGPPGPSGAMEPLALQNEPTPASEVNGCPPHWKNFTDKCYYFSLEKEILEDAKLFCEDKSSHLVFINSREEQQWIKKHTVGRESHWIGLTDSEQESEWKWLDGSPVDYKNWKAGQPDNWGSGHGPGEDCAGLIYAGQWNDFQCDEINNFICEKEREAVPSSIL
# Chain of CHT (Homo sapiens) (chain, as listed by the source): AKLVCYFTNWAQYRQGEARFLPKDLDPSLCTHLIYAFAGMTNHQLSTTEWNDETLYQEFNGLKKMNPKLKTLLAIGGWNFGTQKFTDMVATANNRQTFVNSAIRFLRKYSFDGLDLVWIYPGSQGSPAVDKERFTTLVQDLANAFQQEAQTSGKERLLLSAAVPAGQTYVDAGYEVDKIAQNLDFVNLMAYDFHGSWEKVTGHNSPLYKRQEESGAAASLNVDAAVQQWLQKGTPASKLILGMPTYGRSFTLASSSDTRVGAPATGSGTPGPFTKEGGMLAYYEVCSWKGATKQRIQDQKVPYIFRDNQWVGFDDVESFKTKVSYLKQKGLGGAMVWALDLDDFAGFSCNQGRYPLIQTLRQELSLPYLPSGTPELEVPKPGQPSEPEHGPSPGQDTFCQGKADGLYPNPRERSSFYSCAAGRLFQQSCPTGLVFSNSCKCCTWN
substance,measurement,setting,value
"Aggrecan (Rattus norvegicus), NP_071526",glycan array binding signal (z-score),[1],0.658
same,glycan array binding signal (z-score),Gal(a1-3)Gal(b1-3)GlcNAc,-0.05
"C3b (Homo sapiens), P01024",glycan array binding signal (z-score),Fuc(a1-4)GlcNAc,3.19
same,glycan array binding signal (z-score),Gal(a1-3)Gal(b1-3)GlcNAc,1.35
"Siglec-8 (Homo sapiens), Q9NYZ4",glycan array binding signal (z-score),Fuc(a1-4)GlcNAc; mutation: R125K,2.97
"Neurocan (Homo sapiens), O14594",glycan array binding signal (z-score),Fuc(b1-3)GlcNAc,-0.101
CHT (Homo sapiens),glycan array binding signal (z-score),"Fuc(b1-3)GlcNAc; mutation: D138V, E140I",-0.132
"PILRb (Mus musculus), Q2YSF2",glycan array binding signal (z-score),[2],6.25
same,glycan array binding signal (z-score),[3],-0.312
"SRLC (Mus musculus), Q8VIF6",glycan array binding signal (z-score),Gal(a1-3)Gal(b1-3)Glc,-0.234
MpAFP RI GFP (Marinomonas primoryensis),glycan array binding signal (z-score),[4],2.56
Avaren (Actinomycete K97),glycan array binding signal (z-score),[5],-0.106
